Assay outcomes from PubChem BioAssay.
Sampled rows, rich in hits. Any-hit rate of the full collection: about 10%.
HEK293 tox: cytotoxic compounds in HEK 293 cells. AID 1345083. 94,000 tested, 6.6% active. HEK 293 viability, ATP luminescence (CellTiter-Glo), 48-72 h. Potency, µM (series often up to 115 µM), actives largely listed as inhibitors; further: nearly all actives have a fitted effect of over 60% in size
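Cells seeded first (HEK 293, 250 cells/well), then compound added by pintool. Incubation ran 48 or 72 hr at 37 degree Celsius. CellTiter-Glo was added and luminescence imaged after 10 min at room temperature.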
NPR1 antag: human Npr1 receptor antagonism. HEK293 hNpr1 GloSensor cGMP, ANP-stimulated luminescence. 76,000 tested, 1.6% active. Potency, µM (top dose mostly 46.3 µM), actives largely listed as inhibitors. P16066; calls by dose curve; further: nearly all actives have a fitted effect of over 60% in size
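HEK293 cells stably expressing human Npr1 and cGMP GloSensor pGS-40F, loaded 2 h with 2% GloSensor reagent, given compound 30 min at room temperature. Luminescence read before and 20 min after 0.1 nM hNppA.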
GPT2 inh: GPT2 alanine aminotransferase inhibition; Potency, µM (doses to about 57.7 µM), most hits filed as inhibitors; Recombinant GPT2, coupled pyruvate oxidase/HRP Amplex Red fluorescence; Q8TD30; 100,000 tested, 0.25% active; AID 1671188; further: nearly all actives have a fitted effect of over 60% in size
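GPT2 10ng/uL, a-KG 250uM, L-Ala 2mM, HEPES pH7.5 + 0.0001% Tween; 30 min RT. Then Amplex mix (PO/HRP/ThPP), 30 min RT dark, fluorescence. AOA 50uM used as positive control.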
NIH3T3 tox: NIH 3T3 cell cytotoxicity; Potency, µM (top dose mostly 96.7 µM), usual class: inhibitors; NIH 3T3 viability, CellTiter-Glo ATP luminescence, 48-72 h; AID 1345082; 94,000 tested, 4.3% active; further: nearly all actives have a fitted effect of over 55% in size
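Luminescent ATP readout (CellTiter-Glo, 10 min RT) after 48 or 72 hr compound exposure of NIH 3T3 cells seeded at 400 cells/well in 1536-well format; quantitative HTS.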
Luciferase inh: inhibitors of firefly (Photinus pyralis) luciferase; Potency, µM (titrated, usually from 115 µM), actives largely listed as inhibitors; AID 1347043; 76,000 tested, 2.5% active; purified P. pyralis luciferase, luminescence, biochemical; further: nearly all actives have a fitted effect of over 65% in size
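Luminescence read by CCD imaging after purified firefly luciferase (10nM final) was added to substrate buffer holding 10uM D-luciferin and 10uM ATP, pH 7.5, pre-dosed with compound.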
Numbers stand for hits; - = inactive; ? = inconclusive; . = no result shown. Unless noted, the call rests on the fitted dose curve; in most records, active means well fitted curve in the direction sought with a large enough effect; inconclusive means small, poorly fitted or top-dose-only effect, or another doubt; inactive means no such curve, though single readings can be large; an effect the other way counts as inactive or inconclusive.

SMILES	HEK293 tox	NPR1 antag	GPT2 inh	NIH3T3 tox	Luciferase inh
CCOc1cc(C(=O)N2CCC(Cc3nc(-c4cnccn4)no3)CC2)cc(OCC)c1OCC	-	-	?	?	-
CN1CCC2(C1)CN(Cc1ccccc1)c1ccc(C(=O)NC3COC3)cc12 (stereo not drawn)	?	-	-	-	-
CC1(c2ccccc2)N(Cc2ncccn2)C(=O)OC12CCN(C(=O)Cc1ccc3c(c1)OCO3)CC2 (stereo not drawn)	-	-	-	39.8µM	-
CC(=O)N1CCC(NC[C@@H]2C=C(C)[C@H](Cc3nc4ccc(F)cc4[nH]3)C[C@H]2C(C)C)CC1	?	-	-	79µM	-
COc1ccc(-c2cc(-c3ccncc3)cn3cncc23)cc1	?	-	-	35µM	-
CCc1nc2c(c(-c3ccc(Cl)cc3)n1)CN(Cc1ccc(C(F)(F)F)cc1)CC2	89.1µM	-	-	?	-
COc1ccc(-c2ccnc(-c3nnc(C)n3CCN3CCOCC3)c2)cc1OC	-	-	-	100µM	-
COc1cccc(NC(=O)[C@@H]2C[C@H](c3ccc(F)cc3)N(Cc3csc(C)n3)C2)c1	63µM	-	-	?	-
CC1=C[C@@H](CNCCN(C)C)[C@H](C(C)C)C[C@H]1Cc1nnc(C(C)(C)C)o1	?	-	-	71µM	-
Cc1nn(Cc2ccccc2)c(C)c1[C@@H]1C=C[C@@H](NC(=O)c2ccco2)C1	71µM	-	-	?	-
COc1ccc(C(=O)N2CCC3(CC2)C(=NC2CCCCC2)NC(=O)N3c2cccc(OC)c2)cc1	-	.	?	28µM	.
O=C(Nc1ccccc1)N1CCC(C(=O)N2CCC(c3nc4ncccc4[nH]3)CC2)CC1	-	.	-	-	.
O=C(N[C@H]1CO[C@H]2[C@@H]1OC[C@H]2OCc1ccccc1)c1ccc(C(F)(F)F)cc1	79.4µM	?	-	-	?
CCCc1nc(C)cc(N2CCC(NCCc3ccc(Cl)cc3)CC2)n1	14µM	-	-	?	-
COc1cccc(-c2ccc(CN3CCCC3C(=O)NC3CCC3)cc2)c1 (stereo not drawn)	?	.	-	?	.
CN1c2cc(C(=O)Nc3ccc(C(F)(F)F)cc3)ccc2C(=O)N2CCCCCC21 (stereo not drawn)	?	-	-	?	?
CCn1cc(S(=O)(=O)N2CCC(F)(c3nc(-c4ccncc4)no3)CC2)cn1	45µM	.	-	?	.
Cc1cccc(CN2CCC3(CC2)COCCN3C(=O)OCc2ccccc2)c1	40µM	-	-	40µM	-
COc1ccc(-c2c(C(=O)Nc3cccc(Cl)c3)nc3sccn23)cc1	63.1µM	.	-	?	.
O=C(NCc1c[nH]c2ncccc12)c1cccnc1	-	-	-	-	-
O=C(Nc1cccc2ccccc12)O[C@@H]1CO[C@H]2[C@@H]1OC[C@@H]2NC(=O)c1ccco1	-	-	-	-	-
CC(C)CCN1CCc2c(n(CCOc3ccccc3)n(-c3ccccc3)c2=O)C1	?	-	-	100µM	-
Cc1onc(-c2cnn(C)c2NCCc2ccccc2)c1C(=O)NCc1ccccc1	?	-	-	?	-
CN(CCc1ccccc1)CCN1CC2(CCN(c3ncccc3C#N)CC2)OC1=O	40µM	-	-	?	-
CCOC(=O)CN1Cc2ccccc2N(CC(O)COc2ccc(OC)cc2)CCC1=O (stereo not drawn)	?	.	.	-	.
SMILES	HEK293 tox	NPR1 antag	GPT2 inh	NIH3T3 tox	Luciferase inh
CCC(=O)NCCn1c(C)nc2cc(S(=O)(=O)N3CCOCC3)ccc21	-	-	-	-	-
CC(=O)c1cccc(NC(=O)O[C@@H]2CO[C@H]3[C@@H]2OC[C@@H]3NC(=O)Nc2ccccc2)c1	?	-	-	-	-
CC(C)NC(=O)c1ccc2oc(-c3cccnc3Cl)nc2c1	-	.	-	-	.
CCCCNC(=O)c1cccc2c1CCN2S(=O)(=O)c1ccc(C)cc1	17.8µM	?	-	?	-
CCCNC(=O)N1C[C@@H](Oc2ccccc2)C[C@@H]1C(=O)NCCOC	?	-	-	?	-
CC(CN)(CN1CCOCC1)c1ccccn1 (stereo not drawn)	-	.	-	-	.
COc1ccc(Nc2ccnc(N3CCCC(C(=O)NCc4ccccc4)C3)n2)cc1 (stereo not drawn)	39.8µM	.	-	35.5µM	.
Cc1ccc(C(=O)N2CCc3nc(C4CC4)nc(-c4ccc(O)cc4)c3C2)cc1	?	.	-	?	.
CC(C)(C)CC(=O)Nc1nc2c(s1)C[C@@H]1[C@](C)(CO)[C@H](O)CC[C@@]1(C)[C@@H]2CC(=O)NC1CCCCC1	?	-	-	79µM	-
Cc1c(F)cccc1NC(=O)Nc1cccc(-c2nnc3n2CCCC3)c1	-	-	-	-	?
